# Test results from PubChem BioAssay AID1085 (Emory University Molecular Libraries Screening Center, 2008).
# The campaign covered roughly 220,000 compounds. About 930 (0.42%) were called active. This excerpt belongs to a sample that is enriched for actives. Values without a mark were called inactive. Rule as the data show it: active = inhibition above about 50%; inactive = the rest.
# Target: Glycoprotein 42 (Epstein-Barr virus (strain AG876)) (UniProt Q1HVG2)
# Assay: EBV glycoprotein 42 binding blockers – biochemical, uHTS, fluorescence polarization, primary screen (AID 1085)
# Conditions: Fluorescence polarization binding assay, mP read-out; hits give high values; tested at 21.74 µM
# Glycoprotein 42 (Epstein-Barr virus (strain AG876)), sequence (Q1HVG2 whole entry, looked up): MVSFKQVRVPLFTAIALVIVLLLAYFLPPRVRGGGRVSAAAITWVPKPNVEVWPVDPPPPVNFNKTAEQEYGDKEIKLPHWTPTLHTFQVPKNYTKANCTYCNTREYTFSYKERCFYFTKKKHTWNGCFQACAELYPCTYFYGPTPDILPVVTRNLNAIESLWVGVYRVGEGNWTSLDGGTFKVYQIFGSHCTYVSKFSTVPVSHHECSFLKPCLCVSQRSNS
row,SMILES,inhibition
1,COCCOC(=O)c1sc(=S)n(CCOC)c1N,85.3% (active)
2,Cn1cnc([N+](=O)[O-])c1Sc1ccccc1,-26%
3,O=C(Nc1nnc(Cc2ccccc2)s1)c1cnccn1,58.2% (active)
4,O=S(=O)(c1ccc(F)cc1)N1CCN(C(=S)NC2CCCC2)CC1,-9.24%
5,COC(=O)C1=C(C)Nc2ncnn2C1c1ccco1 (stereo not drawn),6.95%
6,COC(=O)C[n+]1cccc2ccccc21,128% (active)
7,Cc1ccccc1N1C(=O)C(Oc2ccc(Cl)cc2)C1CNCC1CCCO1 (stereo not drawn),-2.06%
8,CCOCCCN(C(=O)Cn1nnc(-c2ccc(OC)c(OC)c2)n1)C(CC)C(=O)NC1CCCC1 (stereo not drawn),2.09%
9,CCN(CC)S(=O)(=O)c1ccc(Cl)c(C(=O)NC(C)C(c2cccs2)N2CCCC2)c1 (stereo not drawn),-7.74%
10,O=C(Nc1ccc2sc3ccccc3c(=O)c2c1)c1ccccc1Cl,-5.22%
11,CCO[C@H]1OC(C(=O)N2CCOCC2)=C[C@@H](c2ccc3c(c2)OCO3)[C@@H]1CCCO,-9.61%
12,C(=N\N1CCN(c2ccccn2)CC1)/C1=C(N2CCOCC2)C(=C/c2ccccc2)/CC1,22.4%
13,COc1ccc(Cc2n[nH]c(=S)n2NC(=O)Nc2ccc(C)cc2)cc1,-9.72%
14,Cc1cccc2cc3c(N)c(C(=O)N4CCCc5ccccc54)sc3nc12,88.5% (active)
15,O=c1[nH]c2c(c(=O)n1Cc1ccccc1)CCC2,-9.97%
16,COc1ccc(NC(=O)COc2ccc(C(=O)OCC(=O)N(C)C3CCS(=O)(=O)C3)cc2OC)cc1 (stereo not drawn),-11.6%
17,COC(=O)CCCC1=CC2=CC(=O)C(C)(OC(=O)c3cccs3)C(=O)C2=CN1c1cccc(C#N)c1 (stereo not drawn),78% (active)
18,COC(=O)CSc1nccc(-c2cccs2)n1,-13.3%
19,COc1ccc(N2C(=O)c3cccc4cccc(c34)C2=O)nn1,15.4%
20,O=C(C1=C(O)C(=O)N(Cc2ccccc2)C1c1ccco1)c1ccco1 (stereo not drawn),-8.71%
21,FC(F)(F)c1ccc(-n2cn[nH]c2=S)cc1,-0.1%
22,Cc1ccc(NC(=S)Nc2ncccc2C)c(C)c1,-9.14%
23,O=C(C1=C(O)C(=O)N(CCOCCO)C1c1ccccn1)c1cccs1 (stereo not drawn),-10.3%
24,COC(=O)CCSc1cc([N+](=O)[O-])cc2c1c(C1OCCS1)nn2-c1ccccc1 (stereo not drawn),24.1%
25,COc1ccc(NC(=O)Nc2ccc3nsnc3c2)cc1,-9.53%
26,O=C(NCc1ccccn1)c1ccc2nc(-c3ccco3)c(-c3ccco3)nc2c1,33.5%
27,COc1ccc(/C=N/n2c(C)cc(C)cc2=O)cc1,1.02%

row,SMILES,inhibition
1,Cc1cccc(N)c1SC1CCCCC1O (stereo not drawn),-8.15%
2,O=C(/C=C/c1cn(-c2ccccc2)nc1-c1ccc2c(c1)OCCO2)NCCCN1CCOCC1,-12.9%
3,C/C=C\C=C\C(=O)N1CC2(CC(c3cccc(NC(=O)/C(C)=C\C)c3)=NO2)C[C@H]1C(N)=O (stereo partly drawn),-17.9%
4,COc1ccc(/C(C)=N/NC(=O)CCC(=O)Nc2ccc(Cl)cc2Cl)c(OC)c1,-0.68%
5,COCCNC(=O)Nc1ccc2nc(-c3ccco3)c(-c3ccco3)nc2c1,52.7% (active)
6,O=C(Nc1nnc(Cc2ccc(Cl)cc2)s1)c1cccnc1,-5.07%
7,CCn1c(COc2ccccc2)nnc1SCC(=O)NCc1ccco1,2.39%
8,CCOC(=O)C(C)n1nc(-c2ccccc2)c2ccccc2c1=O (stereo not drawn),-6.93%
9,COc1ccc(/C=N/NC(=O)CNC(=O)c2ccc(S(=O)(=O)N3CCCC3)cc2)c(OC)c1,-7.62%
10,Cn1c(=O)n(C)c2cc(/C=N/NC(=O)c3cccc(Br)c3)ccc21,-5.32%
11,CC(C)Oc1ccc(Oc2ccc(C(F)(F)F)cn2)cc1,6.36%
12,Nc1ccc2nc3c(=O)[nH]c(=S)[nH]c3nc2c1,158% (active)
13,COc1ccc(-c2nc(CS(=O)CC(=O)NCc3cccnc3)c(C)o2)cc1OC (stereo not drawn),-12.1%
14,O=C(O)CS/C(=C\c1ccc(F)cc1)c1nc2ccccc2s1,-2.63%
15,CC(C)(C)NC(=O)CSC(=Nc1ccccc1F)NC#N,4.3%
16,COc1cc(N2CCCC2)c(OC)cc1/C=C(/C#N)c1cccc(Br)c1,112% (active)
17,CCCNc1c(N)c(=O)c1=O,2.64%
18,CNC(=O)c1ccsc1NC(=O)c1ccc(S(=O)(=O)N2CCc3ccccc32)cc1,0.14%
19,CC(C)CCN1CCN(C/C=C/c2ccco2)CC1CCO (stereo not drawn),0.69%
20,CCCN1CC=C2C(C#N)=C(N)C(C#N)(C#N)C(c3cc(OC)ccc3OC)C2C1 (stereo not drawn),36.5%
21,CCN(CC)P(=O)(Nc1ccc(SC(F)F)cc1)c1ccc(N(C)C)cc1NC(=O)c1ccco1 (stereo not drawn),-14.5%
22,CC(=O)NNC1=Nc2ccccc2N(C)C(C)C1 (stereo not drawn),-1.65%
23,Cc1nn(C)cc1N1C(=O)c2cccc3c(N)ccc(c23)C1=O,149% (active)
24,O=C(c1[nH]ncc1-c1ccc(Cl)cc1)C1CO1 (stereo not drawn),-0.17%
25,CCOCCCNC(=S)N1CCC(NC(=O)C2CCCCC2)CC1,-2.69%
26,Cc1cs/c(=N\N=C\c2ccc(O)cc2)n1Cc1ccco1,8.07%
